# Compounds with a hit are over-represented: about 14% of the library has one in this group of screens.
# HCMV antiviral = blocks human cytomegalovirus replication; AID 1259415; 4.5% of 410,000 active; HFF cells, HCMV-luciferase reporter, 72 h; stronger effect = lower value; activity change, negative = inhibition, % at 57.5 µM; in the data active = activity change below about -60%; inconclusive = no clear call, values can overlap the other calls; inactive = above about -39%
#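 Compounds were evaluated in HFFs infected with an HCMV luciferase reporter virus (MOI 1 PFU/cell). Luciferase in lysates collected 72 h post infection served as the replication measure.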
# MARV entry inh = blocks Marburg virus binding to or entry into cells | Marburg virus pseudotyped entry inhibition, cell reporter | 1.8% of 300,000 active | AID 540276 | Potency, µM (highest dose often 37.8 µM), most hits filed as inhibitors; calls by dose curve; tested in HEK293 cells
# HCV inh = blocks hepatitis C virus; Huh7.5.1 HCVcc-Cre infection, luciferase reporter, 44 h; Potency, µM (doses to about 41.8 µM), usual class: inhibitors; 3.4% of 340,000 active
#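 Reporter virus HCVcc-Cre (~0.5 moi) infects cells exposed to compound; seeding density 1,000 cells/well with 4 h settling beforehand. Luminescence, 15 sec read, taken 44 h post-infection following a 15 min RT substrate incubation.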
# LASV entry inh = Lassa virus entry inhibition | Lassa virus pseudotype entry inhibition, cell reporter | Potency, µM (doses to about 37.9 µM), usual class: inhibitors | 1.2% of 300,000 active; calls by dose curve; tested in HEK293 cells; note: nearly all actives have a fitted effect of over 50% in size
# Pf growth 96h = P. falciparum growth inhibition at 96 hours | 6.9% of 320,000 active | P. falciparum luciferase reporter growth, 96 h | Potency, µM (series often up to 28.7 µM), most hits filed as inhibitors
#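 96 h incubation, 37 C, 5% CO2, of luciferase-reporter P. falciparum-infected RBCs (2% hematocrit, 0.05% parasitemia final) with test compounds; endpoint luminescence.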
# Pf growth 48h = P. falciparum growth inhibition at 48 hours (one generation); P. falciparum luciferase growth in erythrocytes, 48 h; Potency, µM (highest dose often 28.7 µM), hits mostly inhibitors; 5.9% of 310,000 active; AID 504832
#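 Luminescence readout; reporter = integrated firefly luciferase in P. falciparum. RBC culture at 2% hematocrit, 0.1% parasitemia final, 37 C/5% CO2; decreased signal taken as growth inhibition.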
# Hits are given with their value; – = inactive; ? = inconclusive; · = not tested or not shown; ! = repeats disagree. Unless noted, calls come from the whole dose curve; as a rule, active = well fitted inhibition curve with a large enough effect; inconclusive = small, poorly fitted or top-dose-only effect, or another doubt; inactive = no such curve, though single readings can be large or run the other way.
SMILES,HCMV antiviral,MARV entry inh,HCV inh,LASV entry inh,Pf growth 96h,Pf growth 48h
Clc1ccc(CNC2CCN(Cc3ccccc3)CC2)cc1,–,10µM,8.9µM,–,?,4.1µM
CCC[C@H]1[C@@H](NS(=O)(=O)Cc2ccccc2)CC[C@@]23CCCN2C(=O)CCC[C@@H]13,–,·,·,·,·,·
O=C(NCCSCc1c(F)cccc1Cl)C1CCN(S(=O)(=O)Cc2ccccc2)CC1,–,–,·,–,·,·
COc1ccc(-c2cc(C(F)(F)F)nc(N3CCN(C)CC3)n2)cc1,–,?,?,–,–,13µM
COc1cccc2[nH]c3c(N4CCCC(C)C4)ncnc3c12 (configuration not stated),–,–,?,–,?,?
O=S(=O)(c1ccc(F)cc1)N1CCN(c2ccccc2)CC1,–,–,–,?,?,·
CC(C)C[C@H](NC(=O)c1[nH]cnc1C(=O)N[C@@H](C)c1ccccc1)C(=O)OCc1ccccc1,·,·,?,·,5.86µM,8.28µM
COc1cc(S(=O)(=O)n2nnc3ccccc32)c(OC)cc1Cl,–,?,–,–,9.3µM,–
Cc1cccc(NC(=O)NN2CCN(C)CC2)c1C,–,·,–,·,–,–
Cc1occc1-c1nnc(SCC(=O)c2ccc(F)cc2)n1Cc1ccco1,–,–,?,–,·,–
CCOC(=O)[C@]12CCCC=C1N(Cc1ccccc1)C(=O)[C@H](CC(=O)NCc1cccs1)C2,–,·,·,·,·,·
CCc1cccc(C)c1N=Cc1c(O)c2ccccc2oc1=O,–,–,–,?,–,13µM
CCC(NC(=O)c1cc(COc2cncc(Cl)c2)on1)c1ccc(C)cc1 (configuration not stated),-99.2,?,–,–,5.22µM,–
CN(C)c1ccc(NC(=O)C[n+]2ccccc2)cc1,–,·,–,·,–,–
CCc1ccc(C(=O)CN2C(=O)NC3(CCCCCC3)C2=O)cc1,–,?,11.2µM,–,–,–
Cc1nn2c([nH]c(=O)c3ccccc32)c1C=O,?,–,–,?,12µM,?
O=C(NCc1ccccc1Cl)c1ccccc1NC(=O)c1nsc2ccccc12,–,·,·,–,·,·
COc1ccc(C(CNC(=O)COc2ccc(Cl)cc2C)N2CCCCC2)cc1 (configuration not stated),–,–,?,–,–,11.7µM
CC1(C)Cc2cccc(OCC(=O)N3CCN(c4cccc(C(F)(F)F)c4)CC3)c2O1,–,–,?,–,?,?
Cc1cc(C(=O)Nc2c(C)n(C)n(-c3ccccc3)c2=O)c2ccccc2n1,–,–,–,–,–,–
O=C(CN(c1ccc(F)cc1)S(=O)(=O)c1ccccc1)N1CCOCC1,–,–,–,–,·,·
COCCCNC(=O)C1CCN(c2nnc(-n3cccc3CNc3ccc(C)cc3)s2)CC1,?,–,·,·,·,·
O=C(COC(=O)c1ccc(F)c(S(=O)(=O)N2CCOCC2)c1)c1ccccc1,–,·,–,·,·,·
CCC(C)Nc1c2c(nc3c(-c4ccccc4)c(C)nn13)CCC2 (configuration not stated),?,–,2.24µM,–,?,?
CCOC(=O)CN1N=C(c2ccc(Cl)cc2)CCC1=O,?,–,–,–,13µM,–
SMILES,HCMV antiviral,MARV entry inh,HCV inh,LASV entry inh,Pf growth 96h,Pf growth 48h
CC(C)(C)OC(=O)N1CCC[C@H]1C(O)(c1ccccc1)c1ccccc1,·,–,·,·,·,·
Cc1nn(-c2ccccc2)c2[nH]c(=O)c(CNCCN3CCOCC3)cc12,–,–,–,–,–,–
Cc1c(C(=O)Nc2ccc(-n3c(C)nc4ccccc4c3=O)cc2)cccc1[N+](=O)[O-],–,·,·,–,·,·
O=C(O)c1ccc2c(c1)C(=O)N([C@H](Cc1ccc(C(F)(F)F)cc1)C(=O)O)C2=O,·,·,·,·,–,?
CCOc1ccc(CN2C(=O)c3ccccc3Sc3ccc(C(=O)NC4CCC(C)CC4)cc32)cc1 (configuration not stated),–,?,·,–,·,·
O=C(N/N=C/c1cc2c(cc1Br)OCO2)c1c[nH]c2ccccc12,–,·,22µM,·,–,?
COc1ccc(N(Cc2cccs2)C(=O)Nc2cccc(Cl)c2)cc1,–,–,·,–,·,·
CCN(CC)c1nc2ccccc2nc1C(C#N)C(=O)NCCCOC (configuration not stated),–,–,7.1µM,–,·,?
CCOc1ccc2c(c1)C(C)=CC(C)(C)N2C(=O)Nc1ccccc1,·,–,–,–,15µM,·
CCc1ccc(NC(=O)CCCc2nnc3n(CC(C)C)c(=O)c4sccc4n23)cc1,–,·,·,–,·,·
COc1cc(C(C(=O)NC2CCCC2)N(C(=O)c2snc(C(N)=O)c2N)c2ccccc2)cc(OC)c1OC (configuration not stated),–,–,–,?,8.28µM,?
Cn1sccc1=O,?,·,–,·,–,?
COc1ccc2nc(/N=C(\N)NC(=O)C(C)(C)C)nc(C)c2c1,–,–,–,–,–,?
CCNc1nc(NC(C)(C)C)nc(N2CCCCC2)n1,-72.4,2µM,?,?,–,?
O=C(O)CC1NC(=O)N(c2ccccc2)C1=O (configuration not stated),–,–,?,·,2.6µM,–
O/N=C/c1cc2ccccc2n1Cc1ccccc1F,–,·,–,·,–,2.62µM
Cc1ccc2[nH]c(=O)c(-c3noc(CC(C)C)n3)cc2c1,–,·,–,·,5.2µM,9.3µM
CC(Oc1ccc2c(-c3ccccc3)cc(=O)oc2c1)C(=O)NCc1ccccn1 (configuration not stated),–,·,25.1µM,·,–,–
O=C(NC(Cc1nn[nH]n1)C(=O)OCc1ccccc1)OCc1ccccc1 (configuration not stated),–,·,·,·,·,·
CCC1=C(Nc2ccccc2)COC1=O,–,·,·,·,·,·
Cc1c(NC(C)C)c(=O)n(-c2ccccc2)n1C,–,·,0.56µM,·,–,–
Cc1cc(NC(=O)c2c(F)cccc2F)n(-c2nc3ccccc3[nH]2)n1,-89.0,?,35.5µM,?,–,7.38µM
CCO[C@@H]1OC(C(=O)NCc2nc3ccccc3[nH]2)=C[C@H](c2ccc(C(F)(F)F)cc2)[C@H]1CCCO,–,·,–,·,12µM,?
Cc1cccc(N2CCN(C(=S)c3ccc([N+](=O)[O-])cc3)CC2)c1,-62.7,–,–,–,–,–
Cc1ccc(S(=O)(=O)CCC(O)c2ccc(Cl)cc2)cc1 (configuration not stated),-102,·,–,·,–,·
O=c1c2cnn(-c3ccc(F)cc3)c2ncn1Cc1ccccc1,–,–,–,?,8.3µM,–

# Bioassay records from PubChem BioAssay.
